PrPC TRFRET: inhibitors of human cell surface prion protein PrPC, primary screen, cell-based, TR-FRET; Major prion protein (Homo sapiens), P04156; TR-FRET read-out; inhibition, % at 13.8 µM; 0.43% of 370,000 active; AID 720596, 2013; in the data active = inhibition above about 24%; note: 0% = median of the test wells and 100% = reference compound wells
PfHsp40 yeast: rescue of yeast from PfHsp40 toxicity, primary screen, S. cerevisiae, ATP luminescence | S. cerevisiae expressing PfHsp40, growth rescue | 0.68% of 340,000 active | AID 504582, 2011 | growth rescue, % at 12.5 µM; in the data active = growth rescue above about 28%, passing the limit was not always enough;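 note: yeast W303a lacking pdr1 and pdr3 grown in galactose medium; growth measured after three days at 30 °C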
PrP UTR inh: inhibition of PrP 5' UTR reporter expression; cell-based PrP 5' UTR mRNA reporter, plate reader; inhibition, % (concentration not given with the values); 0.35% of 340,000 active; in the data active = inhibition above about 52%; note: 0 = median of the neutral control wells
Y pestis TopoI: Yersinia pestis topoisomerase I inhibitors, primary screen, biochemical, cleavage product accumulation, plate reader, single point; DNA topoisomerase I (Yersinia pestis CO92); Y. pestis Topo-I cleavage product accumulation; activity, % at 10 µM; 0.064% of 360,000 active; AID 504884, 2011; in the data active = activity above about 50%, passing the limit was not always enough
SSB-PriA inh: inhibitors of Klebsiella pneumoniae PriA binding to SSB C-terminal tail, primary screen, biochemical, AlphaScreen; AID 1272365, 2023; 0.6% of 430,000 active; AlphaScreen SSBct-PriA binding, biotinylated peptide; inhibition, % at 33 µM; in the data active = inhibition mostly above about 37%, no sharp cut-off; inactive = mostly below about 20%;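 note: plate controls were negative control peptide for no effect and reference peptide for full effect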
BJeLR lethal: MLPCN primary cell-based screen for lethality selective to Ras in HRASV12 cells | BJeLR (HRASV12) viability, CellTiter-Glo ATP luminescence, 48 h | inhibition, % (no concentration beside the values) | 0.17% of 300,000 active | AID 1554, 2009; in the data active = inhibition above about 50%
An asterisk follows results filed as active; · = no result shown; ! = not confirmed by another sample. An excerpt weighted towards active compounds, which were near 1.7% of everything screened.

SMILES | PrPC TRFRET | PfHsp40 yeast | PrP UTR inh | Y pestis TopoI | SSB-PriA inh | BJeLR lethal
CC1(C)Cc2ccccc2C(CCl)=N1 | · | · | · | · | 45* | ·
O=C(Nc1nnc(-c2ccccc2)o1)c1ccc(Cl)cc1 | -4 | 252* | -19 | -5 | -9 | 6
Cc1nc(-n2[nH]c3c(c2=O)CCCC3)[nH]c(=O)c1Cc1ccccc1 | 10 | 52* | 9 | 7 | 0 | 8
O=C(Nc1nc2c(s1)CN(C(=O)c1ccno1)CC2)c1cnccn1 | · | · | · | · | 0 | ·
CNC(=O)c1ccc(S(=O)(=O)NCc2cccnc2)o1 | · | · | · | · | -11 | ·
CCN1/C(=C/C=C/c2sc3ccccc3[n+]2CC)Sc2ccccc21 | · | 254* | 17 | -4 | · | 69*
S=C(NC1CCCC1)N1CCN(c2cccc(Cl)c2)CC1 | 2 | 47* | -25 | 19 | -17 | -3
O=C(CSc1nccn1-c1ccc([N+](=O)[O-])cc1)Nc1ccc(Cl)c(Cl)c1 | · | · | · | · | 36* | ·
CC(C)C(=O)NC(c1ccco1)c1ccc2cccnc2c1O (stereo not drawn) | 10 | 297* | 8 | -7 | 28 | 7
Cc1cc(O)c(C=O)c2c1C(=O)Oc1c(CO)c(O)c3c(c1O2)C(O)OC3=O (stereo not drawn) | · | 161* | -5 | -10 | 13 | ·
Cc1ccc(C(=O)NCc2ccco2)cc1 | 4 | -1 | -13 | 2 | -5 | -1
COc1ccc(C2CC(=O)C3=C(C2)NC(C)=C(C(=O)Nc2ccccc2C)C3c2coc3ccc(C)cc3c2=O)cc1OC (stereo not drawn) | 3 | 63* | 0 | 25 | -1 | ·
Cc1nc(NCc2ccccc2)c2ccsc2n1 | · | · | · | · | -22 | ·
O=C(CCCc1cccs1)NCCc1c[nH]c2ccccc12 | -3 | · | -12 | -1 | 46* | 9
Cc1noc(-c2ccc3nccnc3c2)n1 | · | · | · | · | 41* | ·
O=C(Nc1ccccc1C(=O)Nc1nncs1)c1ccccc1 | -2 | -1 | -6 | -3 | -4 | 2
CCOC(=O)C1C(=O)C=C(c2ccc(OC)c(OC)c2)CC1c1ccc(F)c(Cl)c1 (stereo not drawn) | · | · | · | · | -6 | ·
O=C(CSc1nc(CC(=O)NC2CC2)cc(=O)[nH]1)Nc1cccc(Cl)c1 | · | · | · | · | -9 | ·
Cc1ccc(CN2C(=O)CCC2C(=O)NCc2ccc(F)cc2)cc1 (stereo not drawn) | -7 | 63* | 2 | 0 | -2 | 5
O=C(Nc1nc(-c2ccccn2)cs1)c1n[nH]c2c1CCCCC2 | · | · | · | · | 62* | ·
CS(=O)(=O)N1CCC(c2nn(CC(=O)Nc3cc(F)ccc3F)c(=O)n2-c2cccs2)CC1 | · | · | · | · | -12 | ·
CCCN1CCCc2cc(CCNS(=O)(=O)c3ccc(OCC)c(C)c3)ccc21 | · | · | · | · | 56* | ·
CCCCCCCCN1[C@@H](CC(=O)OCC)c2cc(C(F)(F)F)ccc2S1(=O)=O | -3 | 24 | -6 | 70* | -90 | 8
O=C(CN1CCN(c2ccccc2)C1=O)NC1CCC(Oc2cnccn2)CC1 (stereo not drawn) | · | · | · | · | 1 | ·
O=C(O)COc1ccccc1C(Nc1ccccn1)c1cc(Cl)c2cccnc2c1O (stereo not drawn) | 0 | 58* | -9 | 15 | 52 | -11
SMILES | PrPC TRFRET | PfHsp40 yeast | PrP UTR inh | Y pestis TopoI | SSB-PriA inh | BJeLR lethal
Oc1ccc(CSc2ccccc2)c2cccnc12 | · | · | · | · | 88* | ·
COc1cccc(/C=N/Nc2ncnc(Cl)c2N)c1O | -27 | 16 | 16 | -3 | · | 56*
O=C(Nc1ccccc1C(=O)NCCCn1ccnc1)c1ccccc1 | · | 1 | -41 | -8 | 4 | 5
Cc1cc(NC(=O)CCCBr)n(-c2ncnc3c2cnn3-c2ccc(F)cc2)n1 | · | · | · | · | 23 | ·
CCSc1cccc(C(=O)Nc2ccc(OC)cc2[N+](=O)[O-])c1 | · | · | · | · | 51* | ·
COc1ccc(C2(CNS(=O)(=O)CCN3C(=O)CCCC3=O)CCCC2)cc1 | · | · | · | · | -7 | ·
COc1ccc(C2(CNC(=O)C(=O)Nc3ccc(OC)cc3OC)CCCC2)cc1 | · | · | · | · | -7 | ·
c1ccc(Nc2ccc(Nc3ccccc3)cc2)cc1 | -4 | 0 | -40 | -6 | 28 | ·
COc1cccc2sc(N3CC(C(=O)NCc4ccc5c(c4)OCO5)C3)nc12 | · | · | · | · | -8 | ·
O=[N+]([O-])c1ccc(/C=N/Nc2ccnc3cc(Cl)ccc23)o1 | -18 | 2 | -20 | -44 | · | 5
COc1ccc(Nc2nc(Nc3ccc(F)cc3)nc(N3CCOCC3)n2)cc1OC | · | · | · | · | 37* | ·
Brc1ccc(-c2nn3c(-c4ccccn4)nnc3s2)o1 | -7 | 1 | -22 | 1 | 93* | -6
O=C(NCCCN1CCOCC1)c1cccc(NC(=O)c2ccccc2)c1 | 0 | 122* | -24 | 0 | -3 | -18
CCOC(=O)c1sc2nc(CC(=O)OC)nc(NCCN(CC)CC)c2c1C | -5 | 74* | -3 | 7 | -3 | -6
COc1ccc(N=C2S/C(=C\c3cc(C)n(C)c3C)C(=O)N2C)cc1 | -12 | -1 | -2 | 4 | 39* | -2
CC1=C(C(=O)Nc2ccccc2)C(c2coc3ccccc3c2=O)C2=C(CCCC2=O)N1 (stereo not drawn) | 2 | 1 | -8 | 1 | 0 | -5
COc1ccc(Cc2nc3ccccc3n2Cc2ccccc2F)cc1OC | · | · | · | · | 1 | ·
O=C1[C@@H]2[C@H](C(=O)N1O)[C@H]1C=C[C@@H]2C1 | -3 | 34* | 4 | 2 | 4 | -4
C=CCOc1ccc(C2C(=C(O)c3ccc4c(c3)CC(C)O4)C(=O)C(=O)N2CCN2CCOCC2)cc1OCC (stereo not drawn) | · | · | · | · | 7 | ·
O=c1c2cc(Cl)ccc2nc(-c2ccccc2Cl)n1O | 6 | 12 | -21 | 1 | -8 | -5
O=C(Nc1nc(-c2ccccn2)cs1)[C@@H]1CCCN1S(=O)(=O)c1cccs1 | · | · | · | · | 91* | ·
O=C(N/N=C\c1c(O)ccc2ccccc12)c1ccc(S(=O)(=O)N2CCCCC2)cc1 | -5 | 0 | 53 | 5 | · | 77*
O=C1SC(Nc2ccc(F)cc2)C(=O)N1Cc1ccccc1 (stereo not drawn) | · | · | · | · | -10 | ·
Clc1cc2c(c3ncccc13)OCN(Cc1ccccc1)C2 | · | · | · | · | 89* | ·
Cn1cc([C@@H](O)CNS(=O)(=O)c2ccccc2F)c2ccccc21 | · | · | · | · | 10 | ·
Cc1ccc(NC(=O)Cn2c(=O)n(CCC(=O)NCc3ccco3)c(=O)c3ccccc32)c(Cl)c1 | · | · | · | · | -6 | ·
CCCCCCCC/C=C\CCCCCCCC(=O)O | 8 | 0 | 4 | 27 | -6 | -3
